TDP1 block: qHTS Assay for Inhibitors of Tyrosyl-DNA Phosphodiesterase (TDP1); Potency, µM (highest dose often 130 µM), without a hit: at the top dose activity change, negative = inhibition, actives largely listed as inhibitors; Tyrosyl-DNA phosphodiesterase 1 (Homo sapiens), Q9NUW8; recombinant TDP1, AlphaScreen DNA substrate cleavage; actives 0.28% (n = 350,000); further: on the % scale 0 is the no-effect control and ±100 the full control effect; nearly all actives have a fitted effect of over 40% in size
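Here, a 5' biotin and 3' phosphotyrosine-FITC DNA oligonucleotide reports Tdp1 activity: intact substrate bridges AlphaScreen beads, while cleavage leaves a 3' phosphate and drops signal. All incubations at room temperature.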
TDP1 cell noCPT: qHTS for Inhibitors of human tyrosyl-DNA phosphodiesterase 1 (TDP1): qHTS in cells in absence of CPT; DT40 Tdp1-/- hTDP1 cells, no CPT, ATP luminescence, 48 h; Potency, µM (top dose mostly 46.2 µM), for the others: top-dose activity change, negative = growth inhibition, hits mostly inhibitors; actives 15% (n = 420,000); AID 686978, 2013; further: on the % scale 0 is the no-effect control and ±100 the full control effect; nearly all actives have a fitted effect of over 55% in size
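Luminescent ATP content (CellTiter-Glo) served as the growth readout. Knockout chicken DT40 cells expressing human TDP1 were exposed to compounds without camptothecin for a minimum 48 hr at 37 °C.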
ClpP mod: qHTS Assay for Activators of ClpP | purified B. subtilis ClpP, FRET peptide cleavage, 20 min | actives 1.9% (n = 340,000) | ATP-dependent Clp protease proteolytic subunit (Bacillus subtilis (strain 168)), P80244 | Potency, µM (top dose mostly 57.5 µM), without a hit: at the highest dose activity change, negative = active; active means well fitted falling curve with a large enough effect; inconclusive means small, poorly fitted or top-dose-only effect; inactive means no such curve, though single readings can be large or run the other way; further: the source files actives as falling curves though it sought activators and does not explain the sign; nearly all actives have a fitted effect of over 65% in size
Target sequence (P80244 whole entry, looked up): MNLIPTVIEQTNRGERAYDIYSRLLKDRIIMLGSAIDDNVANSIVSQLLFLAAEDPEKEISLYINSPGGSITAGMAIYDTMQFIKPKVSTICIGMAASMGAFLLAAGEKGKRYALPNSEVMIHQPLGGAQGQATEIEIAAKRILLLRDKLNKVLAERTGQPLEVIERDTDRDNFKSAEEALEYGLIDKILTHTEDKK
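Purified B. subtilis ClpP, 10 microg/mL final in Tris/HCl pH8 with KCl, BSA, glycerol and Tween-20, cleaved an Abz/nitrotyrosine-quenched decapeptide. Fluorescence (ex 320, em 430) was read at 0 and 20 min at room temperature. Delta was normalized to 5.8 microM ADEP and DMSO/no-enzyme controls.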
TDP1 cell CPT: qHTS for Inhibitors of human tyrosyl-DNA phosphodiesterase 1 (TDP1): qHTS in cells in presence of CPT | actives 12% (n = 420,000) | chicken DT40 Tdp1-/-;hTDP1 cells + 20 nM CPT, ATP luminescence, 48 h | Potency, µM (series often up to 46.2 µM), for inactives: at the highest dose activity change, negative = growth inhibition, usual class: inhibitors; further: on the % scale 0 is the no-effect control and ±100 the full control effect; nearly all actives have a fitted effect of over 55% in size
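Chicken DT40 Tdp1-/- cells stably complemented with human TDP1 were seeded at 400 cells/well in medium containing 20 nM camptothecin, exposed to pin-transferred compounds, and grown at 37 °C for at least 48 hr. Viability was read as ATP luminescence.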
* marks the source's active call; other numbers are inactive results; ! = repeats disagree; [ ] = remark or other dose. An excerpt weighted towards active compounds, which were near 17% of everything screened. Unless noted, the call rests on the fitted dose curve; in most records, active means well fitted curve in the direction sought with a large enough effect; inconclusive means small, poorly fitted or top-dose-only effect, or another doubt; inactive means no such curve, though single readings can be large; an effect the other way counts as inactive or inconclusive. Potency means the concentration at half of the fitted maximal effect.

`N=c1oc2ccccc2cc1-c1nc(-c2ccccc2)cs1` gave TDP1 block -4%, TDP1 cell noCPT 23µM*, ClpP mod inconclusive and TDP1 cell CPT inconclusive.
`CCCCNc1c(-c2cccc(SC3CCCCC3)c2)nc2ccc(Cl)cn12` gave TDP1 cell noCPT inconclusive, ClpP mod -14% and TDP1 cell CPT inconclusive.
Screening Cc1ccc(-n2nc3c(N4CCC(C(=O)NCCC(C)C)CC4)nnc(C)c3c2C)cc1 returned TDP1 block 6%, TDP1 cell noCPT inconclusive, ClpP mod -8% and TDP1 cell CPT 16µM*.
COc1ccc(CNC(=O)CC2C[C@H](C(=O)N3CCOCC3)[C@@]3(CCC4CCCC4)c4[nH]c5ccccc5c4CCN3C2=O)cc1OC (some centres not stated) was read as TDP1 block 3%, TDP1 cell noCPT 23µM*, ClpP mod 0% and TDP1 cell CPT inconclusive.
CCc1cccc(NC(=O)C(c2ccccc2)N2Cc3ccccc3C2=O)c1 (configuration not stated) was read as TDP1 block 5%, TDP1 cell noCPT -23%, ClpP mod -2% and TDP1 cell CPT inconclusive.
`Cc1c(Cl)cccc1-n1ncc(C(=O)N2CCC(C)CC2)c1C1CCN(C(=O)OC(C)(C)C)CC1` gave TDP1 block -1%, TDP1 cell noCPT 21µM*, ClpP mod 1% and TDP1 cell CPT inconclusive.
Screening CSc1cccc(NC(=O)N2CCN(c3cc(-c4noc(C)n4)ccc3C)CC2)c1 returned TDP1 block 7%, TDP1 cell noCPT inconclusive, ClpP mod -5% and TDP1 cell CPT inconclusive.
Screening CNC(=S)N/N=C(\C)c1ccc(Cl)c(Cl)c1 returned TDP1 block 4%, TDP1 cell noCPT 5.2µM* and TDP1 cell CPT 4.1µM*.
For COc1ccccc1C(=O)NCCC(=O)NCc1ccncc1 the results were TDP1 block 1%, TDP1 cell noCPT -7%, ClpP mod -1% and TDP1 cell CPT -24%.
For CCCCN=c1scc(-c2ccc3c(c2)NC(=O)CO3)n1N=C1CCCC1 the results were TDP1 block 10%, TDP1 cell noCPT 23µM*, ClpP mod -1% and TDP1 cell CPT 13µM*.
COc1cccc(CNC(=O)c2cc3n(n2)CCCN(Cc2ccc(C)cc2)C3=O)c1OC was read as TDP1 block 6%, TDP1 cell noCPT 16µM*, ClpP mod 0% and TDP1 cell CPT 23µM*.
`COc1ccc(/C=C/C(=O)Nc2cccc(S(=O)(=O)N3CCOCC3)c2)cc1OC` gave TDP1 block 9%, TDP1 cell noCPT 16µM*, ClpP mod 28µM* and TDP1 cell CPT inconclusive.
For COc1ccc(S(=O)(=O)c2cn(Cc3ccccc3)c3cc(F)c(F)cc3c2=O)cc1 the results were TDP1 block 4%, TDP1 cell noCPT inconclusive, ClpP mod -4% and TDP1 cell CPT 15µM*.
`COc1cccc(CNC(=O)c2ccc(-n3c(C)cc4c3CCCC4)cc2)c1` gave TDP1 block 9%, TDP1 cell noCPT 16µM*, ClpP mod -12% and TDP1 cell CPT -83%.
`CCOC(=O)C1CCCN(C(=O)Cn2nc(C)n3c(cc4c(OC)cccc43)c2=O)C1` (configuration not stated) gave TDP1 block 4%, TDP1 cell noCPT inconclusive, ClpP mod 4% and TDP1 cell CPT -18%.
Screening Cc1ccc(C)c(NC(=O)CSc2cn(CC(=O)N3CCCC3)c3ccccc23)c1 returned TDP1 block 3%, TDP1 cell noCPT inconclusive, ClpP mod -2% and TDP1 cell CPT inconclusive.
For Cc1ccc(-n2nnnc2SCn2nnc3ccccc3c2=O)c(C)c1 the results were TDP1 block 2%, TDP1 cell noCPT 8.2µM*, ClpP mod 0% and TDP1 cell CPT 9.2µM*.
For CCCN1CCc2c(sc(NC(=O)c3ccc(S(=O)(=O)N(C)c4ccccc4)cc3)c2C(N)=O)C1 the results were TDP1 block 5%, TDP1 cell noCPT inconclusive, ClpP mod -1% and TDP1 cell CPT 21µM*.
Screening CC(C)CCNC(=O)C1(C)CCN1Cc1ccc2ccccc2c1 (configuration not stated) returned TDP1 cell noCPT 23µM*, ClpP mod -3% and TDP1 cell CPT inconclusive.
O=C(NC1CCCCC1)C(c1ccccc1)N(C(=O)c1csnn1)C1CCCC1 (configuration not stated) was read as TDP1 block 10%, TDP1 cell noCPT inconclusive, ClpP mod 0% and TDP1 cell CPT -24%.
Screening COc1cccc(-c2ccc(-c3noc(-c4cccs4)n3)c(OC)n2)c1 returned TDP1 block 5%, TDP1 cell noCPT inconclusive, ClpP mod inconclusive and TDP1 cell CPT -44%.
